This is one part of a sample in which hits are shown more often than they occur.
FECH inh: inhibitors of human ferrochelatase | P22830 | purified FECH, Ni-mesoporphyrin absorbance 550 nm | calls only at 10 µM (by protocol) | 20,000 tested, 3.3% active | AID 1671448;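 active means enzyme reaction rate more than 3 SD below the solvent-only control wells on the same plate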;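 further: lower slope than DMSO wells means FECH inhibition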
Target sequence (P22830 whole entry, looked up): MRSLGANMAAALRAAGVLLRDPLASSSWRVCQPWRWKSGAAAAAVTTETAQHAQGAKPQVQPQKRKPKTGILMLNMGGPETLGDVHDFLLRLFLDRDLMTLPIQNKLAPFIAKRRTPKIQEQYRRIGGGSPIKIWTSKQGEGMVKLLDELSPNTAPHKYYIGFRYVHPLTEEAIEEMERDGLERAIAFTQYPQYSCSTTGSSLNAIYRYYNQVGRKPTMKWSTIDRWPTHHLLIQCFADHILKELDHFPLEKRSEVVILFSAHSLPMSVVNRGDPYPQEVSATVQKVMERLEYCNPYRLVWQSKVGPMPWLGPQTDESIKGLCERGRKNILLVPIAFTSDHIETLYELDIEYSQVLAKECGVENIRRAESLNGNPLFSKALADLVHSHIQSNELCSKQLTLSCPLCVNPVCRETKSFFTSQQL
Numbers without * were called inactive; i = inactive; + = active, no number.

SMILES	FECH inh
CCOc1ccc(-c2nc(SCC(=O)NC(C)(C)C)n3[nH]c(=O)cc3n2)cc1	i
Cc1cc(C)c2[nH]c(C(=O)NCCc3cnc[nH]3)c(C)c2c1	i
NC(=O)c1c(F)cccc1-c1cccc2cnccc12	i
CCOc1ccc(NC(=O)CN2CCCN(Cc3cccc(Cl)c3)S2(=O)=O)cc1	+
O=C(c1cccnc1SC/C=C/c1ccccc1)N1CC[C@H](O)C1	i
Cc1ccc2c(c1)NC(=O)C2CC(=O)NCCN1CCCOC1=O (stereo not given)	i
Cc1c(-c2nccn2Cc2cccnc2)oc2ccccc12	+
CCc1cccc(NC(=O)C2CCCN2C(=O)c2ccc(-c3noc(C)n3)cc2)c1 (stereo not given)	i
CN(C)c1nc2ncnc(SCC(=O)Nc3ccccc3F)c2s1	i
Cc1ccc(NC(=O)CN2CCN(Cc3ccc(F)cc3Cl)S2(=O)=O)c(Cl)c1	i
CCc1oc2ccccc2c1-c1nccn1CCN(C)C	i
COc1ccc(OC)c(C2CCN(Cc3ncc[nH]3)C2)c1 (stereo not given)	i
O=C(CN1CCCN(Cc2cccc(Cl)c2)S1(=O)=O)Nc1ccc2c(c1)OCO2	i
CCCc1c(C)nc2ncnn2c1Sc1ccccc1NC(=O)c1cccc(OC)c1	+
Cc1ccccc1NCc1nc2nc3c(c(=O)n2[nH]1)CCC3	+
Cc1ccc(-c2cc(C(=O)NCc3ccc(S(N)(=O)=O)cc3)no2)cc1	i
Cc1nc2nc(Cc3cccc(F)c3)[nH]n2c(=O)c1C	i
COc1cc(NC(=O)N2CCC(n3cnc4cccnc43)CC2)cc(OC)c1	i
Cc1cccc(-c2noc(Cn3cnc4sc5c(c4c3=O)CCNC5)n2)c1	i
COc1ccc(-c2ncc3c(=O)n(Cc4cccnc4)c(=O)n(C)c3n2)cc1	+
CCC(=O)Nc1nc2n(n1)C(c1c(F)cccc1Cl)C=C(c1ccc(C)cc1)N2 (stereo not given)	i
COc1ccccc1NCc1nc2nc3c(c(=O)n2[nH]1)CCC3	i
CCc1ccccc1NCc1nc2nc(C)c(Cc3ccc(Cl)cc3)c(=O)n2[nH]1	+
Cc1cc(C)n(CCC(=O)NC(C)Cc2cnccn2)c(=O)n1 (stereo not given)	i
CN(Cc1ccc(C(=O)Nc2cnn(C)c2)cc1)CC1CCCO1 (stereo not given)	i
SMILES	FECH inh
CCCn1ccnc1CN1CCCN(C(=O)c2ccco2)CC1	i
Cc1ccc(C)c(CN2CCCN(CC(=O)NCCc3ccccc3)S2(=O)=O)c1	i
CCC(=O)Nc1ccc(OCC(=O)NC(C)c2cn3ncsc3n2)cc1 (stereo not given)	i
CNC(=O)c1ccc(Cn2c(=O)c3cc(OC)c(OC)cc3n(CC(=O)NCC3CCCO3)c2=O)cc1 (stereo not given)	+
CCCNC(=O)N1CCC(n2cnc3cccnc32)CC1	i
CCc1ccc(C2=C(C)C(=O)N(CC(=O)Nc3ccc(C)c(F)c3)S2(=O)=O)cc1	i
COc1ccc(OCC(=O)Nc2cccc(OCc3cc(=O)n4ccc(C)cc4n3)c2)cc1	i
COc1ccc(C(=O)Nc2nc3n(n2)C(c2ccccc2Cl)C=C(c2ccc(Cl)cc2)N3)cc1 (stereo not given)	i
COc1cccc(NCc2cc(=O)n3[nH]c(-c4ccccc4C)nc3n2)c1	+
CN1CCN2C[C@@H](NC(=O)c3c[nH]c4c(F)cccc4c3=O)C[C@H]2C1	i
Cc1ccc(Nc2cc(C)nc(N3CCN(S(C)(=O)=O)CC3)n2)cc1	i
CC(=O)c1ccc(NC(=O)CN2CCCN(Cc3ccccc3)S2(=O)=O)cc1	i
CCC(CC)C(=O)NC1CC(=O)N(c2ccc(F)cc2)C1 (stereo not given)	i
CCCCc1cn(C2CCN(C(=O)C3CC(=O)N(C(C)(C)C)C3)CC2)nn1 (stereo not given)	i
CC(c1cccnc1)N(C)Cc1cccc(-n2cccn2)c1 (stereo not given)	i
CCc1nc2nc(C)[nH]n2c(=O)c1NC(=O)Nc1cc(C)ccc1OC	i
CCN(Cc1ccccc1Cl)C(=O)CCNC(=O)c1ccccc1F	i
Cc1ccc(OCC(=O)Nc2cccc(OCc3cc(=O)n4ccc(C)cc4n3)c2)cc1	i
Cc1ccc(OCC(=O)Nc2cc(N3CCCS3(=O)=O)ccc2C)cc1	i
CCOC(=O)CCc1c(C)nc2nc(CNc3ccccc3Cl)[nH]n2c1=O	i
Cc1nc2nc(C)c(NC(=O)Nc3cc(Cl)ccc3C)c(=O)n2[nH]1	i
CCc1c(C)nc2ncnn2c1Sc1ccc(NC(=O)Nc2ccc(OC)c(OC)c2)cc1	i
Cc1ccc(-c2cc(N3CCN(S(=O)(=O)c4ccc(F)cc4)CC3)ncn2)cc1	i
CCc1c(C)nc2ncnn2c1Sc1ccc(NC(=O)c2cccc(OC)c2)cc1	i
CCCNC(=O)Cn1c(=O)n(Cc2ccc(C(=O)NCCC)cc2)c(=O)c2cc(OC)c(OC)cc21	i
CN(C)c1ccc(CNC(=O)CN2C(=O)c3cccnc3Sc3ccccc32)cc1	+
COc1ccc(Oc2ccc(C(=O)NCCc3cnc[nH]3)cc2)cc1	+
Cc1nccn1CCC(=O)NC(C)c1ccc2c(c1)CCCC2 (stereo not given)	i
